# Source: PubChem (several laboratories)
# CYP2C19 inh – inhibitors of human CYP2C19; P33261; CYP2C19 Supersomes, luciferin-H EGE luminescence, 30 min; inhibition, % at 5 µM; 96,000 tested, 21% active; AID 778;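 active means CYP2C19 inhibition above a set limit at 5 µM in the primary screen, cut at about 50% in these data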
# Target sequence (P33261 whole entry, looked up): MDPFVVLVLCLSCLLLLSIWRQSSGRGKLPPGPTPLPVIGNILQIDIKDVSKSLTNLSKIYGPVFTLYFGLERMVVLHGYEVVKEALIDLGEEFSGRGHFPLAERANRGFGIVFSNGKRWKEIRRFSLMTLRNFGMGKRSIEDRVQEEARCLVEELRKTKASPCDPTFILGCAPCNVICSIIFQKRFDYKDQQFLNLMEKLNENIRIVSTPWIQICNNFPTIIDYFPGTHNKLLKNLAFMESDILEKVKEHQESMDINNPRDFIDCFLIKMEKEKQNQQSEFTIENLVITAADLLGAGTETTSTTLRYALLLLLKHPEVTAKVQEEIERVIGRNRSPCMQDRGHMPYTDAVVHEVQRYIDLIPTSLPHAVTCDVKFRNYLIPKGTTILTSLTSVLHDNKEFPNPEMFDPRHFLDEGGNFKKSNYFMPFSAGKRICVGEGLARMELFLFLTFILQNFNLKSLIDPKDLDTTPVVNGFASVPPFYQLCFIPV
# Cav3 T inh – blocks human Cav3.2 T-type calcium channel | AID 449739 | B-score at 10 µM | O95180 | 100,000 tested, 4% active | Cav3.2-expressing cells, Fluo-4 calcium fluorescence FDSS; active compounds read low;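 active means single-dose well whose peak fluorescence ratio is a statistical outlier from its plate by either plate-standardised score or position-corrected B-score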
# CYP2C9 act – increases human cytochrome P450 2C9 activity; 96,000 tested, 1.4% active; AID 1024; activation factor at 5 µM; recombinant CYP2C9, luciferin-H conversion, luminescence; active compounds read high; factor 1 = untreated enzyme, 0 = blocked; P11712;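 active means activation factor of 2 or more for CYP2C9 at a 5 µM dose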
# CYP2C19 activ – activators of human cytochrome P450 2C19; recombinant CYP2C19, luciferin-H EGE luminescence; active compounds read high; 0 = fully inhibited enzyme, 1 = untreated enzyme; activation factor at 5 µM; P33261; 96,000 tested, under 10 active;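 active means activation factor of at least 2 at 5 µM in the primary screen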
# CYP2C9 inhib – blocks human cytochrome P450 2C9; P11712; CYP2C9 Supersomes, luciferin-H conversion, luminescence; inhibition, % at 5 µM; 96,000 tested, 20% active; AID 777;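 active means blocking of liver enzyme CYP2C9 beyond about 50% at 5 µM, limit read from the data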
# Hits are given with their value; n = inactive; x = no result shown. An excerpt weighted towards active compounds, which were near 27% of everything screened.
SMILES,CYP2C19 inh,Cav3 T inh,CYP2C9 act,CYP2C19 activ,CYP2C9 inhib
CCOc1ccccc1N(CC(=O)NC1CCCC1)C(=O)CCC(=O)Nc1cc(C)on1,83,n,n,n,83
Cc1ccc(CS(=O)(=O)CCC(=O)NCCCN2CCCC2)cc1,n,x,n,n,n
CCOCCCn1c(SCC(=O)NC(C)C)nc2ccccc2c1=O,n,n,n,n,n
CN(C)C(=O)c1c(NC(=O)c2ccco2)sc2c1CCCCC2,x,n,x,x,x
CCn1c(CSCc2ccc(F)cc2)nnc1SCC(=O)N1CCN(c2ccccc2)CC1,80.3,n,n,n,58.1
COc1ccc(N2CCN(S(=O)(=O)c3ccc4c(c3)CCCC4)CC2)c([N+](=O)[O-])c1,n,n,n,n,n
CCn1c(SCC(=O)N2CCN(c3ccccc3F)CC2)nnc1-c1ccoc1C,54,n,n,n,53
Cc1ccc(S(=O)(=O)N/N=C\c2cn(-c3ccccc3)nc2-c2ccccc2)cc1,n,n,n,n,67
CC(=O)Nc1ccc(-c2nnc(SCc3ccccc3C#N)n2C)cc1,n,n,n,n,n
COc1ccccc1-c1cc(C(=O)NC(C)c2ccccc2)no1 (centres undefined),n,n,2.8,n,n
Cc1cccc(C(=O)O/N=C(\N)Cc2ccc([N+](=O)[O-])cc2)c1,84,-4.5,n,n,n
Cc1nc(NC(=O)c2ccccc2)sc1-c1csc(Nc2ccc(F)cc2)n1,78,n,n,n,n
CN(CC(=O)Nc1ccncc1)S(=O)(=O)c1ccc(Cl)cc1,100,n,n,n,80
O=C(CSC1=NCCS1)Nc1cccc2ccccc12,n,x,n,n,n
CCN1C(=O)CC(C(=O)Nc2ccc(F)cc2)SC1=Nc1cccc(OC)c1 (centres undefined),62,x,n,n,84
CCn1c(SCC(=O)NCCOC)nc2sc3c(c2c1=O)CCCC3,n,n,n,n,79.7
O=C(CCc1ccc(S(=O)(=O)N2CCOCC2)cc1)Nc1cc(Cl)ccc1N1CCOCC1,n,n,n,n,n
COc1ccc(Cl)cc1N1C(=O)CC(N2CCc3ccccc32)C1=O (centres undefined),91,n,n,n,n
Cc1ccc(S(=O)(=O)/C(C#N)=C/c2c(N3CC(C)OC(C)C3)nc3c(C)cccn3c2=O)cc1 (centres undefined),n,n,n,n,72.5
COc1ccc2oc(=O)c(C(=O)Oc3ccc(NC(C)=O)cc3)cc2c1,n,n,n,n,n
O=C1OC(c2ccc(Cl)cc2)/C(=C(/O)c2ccccc2)C1=O (centres undefined),n,n,n,n,53
Cc1ccc(F)cc1NC(=O)Cc1ncc(C(F)(F)F)cc1Cl,51,n,n,n,n
Cc1cccc(NC(=O)C2CC(O)CN2C(=O)OCc2ccccc2)c1 (centres undefined),n,n,n,n,n
O=C(NCc1cccs1)C1CCCN(c2nc3ccccc3o2)C1 (centres undefined),n,n,n,n,n
COC(=O)CNC(=O)CSc1nc(N)cc(=O)[nH]1,n,n,n,n,n
SMILES,CYP2C19 inh,Cav3 T inh,CYP2C9 act,CYP2C19 activ,CYP2C9 inhib
CC(=O)Cc1nsc(NC(=O)c2cccs2)n1,n,n,n,n,n
c1ccc2c(c1)oc1c(NCCCN3CCOCC3)ncnc12,n,n,n,n,n
O=C(C1CCCN(S(=O)(=O)c2ccccc2)C1)N1CCCc2ccccc21 (centres undefined),x,n,x,x,x
Cc1cc(C)cc(N2C(=O)CC(n3nc(C)cc3C)C2=O)c1 (centres undefined),n,n,n,n,n
COc1cc(C)nc(Oc2ccc(OCc3ccccc3)nn2)n1,75,n,n,n,n
c1ccc(OCCCc2nc(-c3ccncc3)no2)cc1,97.7,n,n,n,89.5
CCOc1ccc(C(=O)O)cc1OC,n,n,n,n,n
Cc1ccccc1NC(=O)c1cccc(N2C(=O)C3C4CCC(C4)C3C2=O)c1 (centres undefined),n,n,n,n,56.6
Cc1ccc(NC(=O)C2C3C=CC4(CN(Cc5cccnc5)C(=O)C24)O3)cc1 (centres undefined),n,n,n,n,n
CC1=C(C(=O)NCc2ccc3c(c2)OCO3)C2(CCC(C)CC2)OC1=O (centres undefined),66.0,n,n,n,84.6
CCOc1ccc(N/C(C)=C/C(=O)c2ccc(C)o2)cc1,52.0,n,n,n,n
C=CCNC(=O)NS(=O)(=O)c1ccc(C)cc1,n,n,n,n,n
c1ccc(-n2nnc(-c3cccnc3)n2)cc1,x,n,x,x,x
CCn1c(SCC(=O)NCC(=O)Nc2ccc(F)cc2)nnc1-c1cccs1,n,n,n,n,93.0
CC(=O)Oc1ccc(C2OC(=O)c3ccccc3N2C(C)=O)cc1 (centres undefined),n,n,n,n,n
CCOC(=O)c1c(C)oc2ccc(OCC(=O)C(C)(C)C)cc12,65,n,n,n,72
CC(Cc1cccs1)NC(=O)Nc1ccc(F)cc1 (centres undefined),87,x,n,n,n
O=C(NCCC(=O)N1CCN(c2ncccn2)CC1)c1ccccc1Cl,n,n,n,n,54
Cc1cccc2cc(CN(Cc3ccc(F)cc3)Cc3nnnn3C3CCCC3)c(=O)[nH]c12,n,n,n,n,n
O=C(NCc1ccc2c(c1)OCO2)c1cccc(S(=O)(=O)N2CCOCC2)c1,n,n,n,n,n
CCOP(=O)(OCC)c1nc(-c2cccc3ccccc23)oc1NCc1ccccc1,n,n,n,n,n
CN(Cc1ccccc1)C(=O)c1cccc(N2C(=O)NC3CC2(C)Oc2ccccc23)c1 (centres undefined),n,n,n,n,n
O=C(N1CCOCC1)n1cnc2ccccc21,x,n,x,x,x
CCOC(=O)NC(=O)CN1C(=O)NC(C)(c2ccccc2)C1=O (centres undefined),n,n,n,n,n
CCOC(=O)c1c(N)sc(C(=O)Nc2ccc3c(c2)OCO3)c1C,98,n,n,n,84
SMILES,CYP2C19 inh,Cav3 T inh,CYP2C9 act,CYP2C19 activ,CYP2C9 inhib
CCOC(=O)N1CCN(C(=O)CN(c2cc(C(F)(F)F)ccc2Cl)S(C)(=O)=O)CC1,54,n,n,n,n
C=CCn1c(=O)/c(=C/c2ccc(Cl)cc2)s/c1=C(/C#N)c1nnc2n1CCCCC2,n,n,n,n,78
Cc1ccc(N2CN=C(c3ccccc3)NC2=S)cc1,99,n,n,n,76
O=C(NCc1ccccn1)C1CC(c2ccc(F)cc2)=NO1 (centres undefined),n,n,n,n,n
Cc1ccc(-c2nn(-c3ccccc3)cc2/C=N/NS(=O)(=O)c2ccccc2)cc1,n,n,n,n,66
N=c1sccn1CC(=O)Nc1cc(Cl)ccc1Oc1ccccc1,n,n,n,n,n
CC(=O)Nc1ccc(N2CCN(C(C)=O)CC2)cc1,n,n,n,n,n
CCn1nc([N+](=O)[O-])c(C(C#N)c2nc3cc(C(F)(F)F)ccc3s2)c(Cl)c1=O (centres undefined),n,-5.2,n,n,n
Cc1cc(C(=O)Nc2ccc3c(c2)OCO3)cs1,70,n,n,n,n
CCNc1nc(SCc2ccccc2)nc(N2CCOCC2)n1,82.1,-4.95,n,n,67.8
Cc1ccc(-c2n[nH]c(=S)n2-c2ccccc2)cc1,x,n,x,x,x
O=S(=O)(c1ccc(Br)s1)N1CCN(c2ncccn2)CC1,n,n,n,n,61.1
COc1ccc(/C(O)=C2/C(=O)C(=O)N(CCCN(C)C)C2c2ccc(C)o2)cc1Cl (centres undefined),n,n,n,n,n
